# ELG1 genotoxic = qHTS screen for small molecules that induce genotoxicity in human embryonic kidney (HEK293T) cells expressing luciferase-tagged ELG1; hit rate 1.3% among 330,000; AID 504466, 2011; HEK293T ELG1-luciferase reporter, luminescence, 16 h; Potency, µM (doses to about 46 µM), for inactives: top-dose activity change, positive = activation, hits mostly activators; note: % of control where 0% means no effect; nearly all actives have a fitted effect of over 60% in size
#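 HEK293T cells expressing luciferase-tagged ELG1 were treated with compound or DMSO for 16 hr at 37°C. Luciferase activity was then read after 30 min with ONE-Glo at room temperature; rising signal flags genetic stress.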
# SMN2 splice enh = qHTS Assay for Enhancers of SMN2 Splice Variant Expression; hit rate 2.8% among 210,000; HEK293 SMN2-luciferase splicing reporter, luminescence, 30-36 h; Potency, µM (series often up to 46.1 µM), for inactives: at the highest dose activity change, positive = activation, hits mostly activators; AID 1458, 2008; note: % of control where 0% means no effect; nearly all actives have a fitted effect of over 55% in size
#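 HEK293 cells carry an SMN2 minigene-luciferase reporter in which exon 7 inclusion puts luciferase in frame. Cells were seeded at 2000 cells/well, attached for 10-12 hours, then exposed to compounds for 30-36 hours at 37C before ONE-Glo luminescence.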
# NPC1 prom act = qHTS Assay for NPC1 Promoter Activators | Huh7 NPC1 promoter luciferase reporter, 24 h | Potency, µM (doses to about 9.22 µM), for the others: at the highest dose activation, actives largely listed as activators | hit rate 2.4% among 320,000; note: % of control where 0% means no effect; nearly all actives have a fitted effect of over 60% in size
#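 Huh7 reporter cells (NPC1 promoter driving luciferase) are dosed with compound for 24 h at 37 °C, 5% CO2; luciferase detection reagent is then added and luminescence measured after 10 min at ambient temperature.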
# Rab9 promoter act = qHTS Assay for Rab9 Promoter Activators | Huh7 Rab9 promoter-luciferase reporter, luminescence, 24 h | hit rate 2.8% among 320,000 | AID 485297, 2010 | Potency, µM (titrated, usually from 9.22 µM), for the others: at the top dose activation, negative = inhibition, most hits filed as activators; note: % of control where 0% means no effect; nearly all actives have a fitted effect of over 60% in size
#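 Huh7 cells stably carrying a Rab9 promoter-luciferase reporter, 1500 cells per well in OP-MEM I with 10% FBS, treated with compound 24 hours at 37C. Luciferase activity read by luminescence after 10 minutes with Amplite reagent.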
# FLuc counter = qHTS profiling assay for firefly luciferase inhibitor/activator using purifed enzyme and Km concentrations of substrates (counterscreen for miR-21 project); Potency, µM (highest dose often 57.5 µM), for inactives: at the top dose activity change, negative = inhibition, most hits filed as inhibitors; hit rate 6.9% among 360,000; AID 588342, 2011; purified FLuc, Km substrates, luminescence inhibition; Luciferin 4-monooxygenase (Photinus pyralis), P08659;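 note: plate controls were vehicle for no effect and reference inhibitor for full effect; nearly all actives have a fitted effect of over 55% in size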
# Target sequence (P08659 whole entry, looked up): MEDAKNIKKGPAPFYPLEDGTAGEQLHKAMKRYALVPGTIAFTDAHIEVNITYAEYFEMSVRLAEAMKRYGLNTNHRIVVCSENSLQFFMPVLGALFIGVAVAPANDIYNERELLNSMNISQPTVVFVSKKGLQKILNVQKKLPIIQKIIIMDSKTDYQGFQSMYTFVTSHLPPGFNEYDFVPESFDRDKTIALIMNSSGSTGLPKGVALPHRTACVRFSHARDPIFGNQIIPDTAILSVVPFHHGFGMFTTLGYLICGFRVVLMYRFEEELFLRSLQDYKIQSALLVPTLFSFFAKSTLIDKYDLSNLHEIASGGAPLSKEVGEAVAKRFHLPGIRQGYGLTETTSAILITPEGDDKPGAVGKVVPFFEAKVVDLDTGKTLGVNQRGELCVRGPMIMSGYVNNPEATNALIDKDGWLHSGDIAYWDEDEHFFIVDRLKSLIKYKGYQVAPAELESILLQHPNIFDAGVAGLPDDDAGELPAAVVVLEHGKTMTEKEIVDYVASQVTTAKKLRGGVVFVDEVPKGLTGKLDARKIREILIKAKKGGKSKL
#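 Purified P. pyralis luciferase (10nM final) with 10uM D-luciferin and 10uM ATP (Km levels) in 50mM Tris acetate pH 7.5, 10mM Mg acetate, 0.01% Tween-20, 0.05% BSA; qHTS 6-point titration, ~60 µM downward; luminescence read.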
# Active calls of the source: *; u = inconclusive; x = no result shown; [ ] = another dose, or the depositor's remark. This is a sample that favours compounds with a hit; in the whole collection about 7.4% have one here. Calls come from the whole dose curve; as a rule, active = well fitted curve in the direction sought with a large enough effect; inconclusive = small, poorly fitted or top-dose-only effect, or another doubt; inactive = no such curve, though single readings can be large; an effect the other way counts as inactive or inconclusive. Potency is the fitted concentration of half-maximal effect.
SMILES,ELG1 genotoxic,SMN2 splice enh,NPC1 prom act,Rab9 promoter act,FLuc counter
COC(=O)C1=C(C)NC(=O)/C1=C\c1cc(C)n(-c2cc(C)cc(C)c2)c1C,-4%,-14%,1%,-1%,-13%
O=C(Cn1cc(C(=O)c2ccco2)c2ccccc21)Nc1ccccc1C(F)(F)F,x,-11%,x,x,-2%
O=C1/C(=C\c2ccc([N+](=O)[O-])cc2)CCc2ccccc21,7.3µM*,u,21%,24%,0.095µM*
COC(=O)C1=C(C(=O)OC)[C@@H]2N(C)c3ccccc3[C@@]23C[C@@H](C(=O)OC)N(S(=O)(=O)c2ccc4c(c2)OCCN4C)C3=N1,x,8%[9.22 µM],x,x,x
Cc1cccc(N2CCN(S(=O)(=O)c3ccc(-c4cc(C(F)(F)F)on4)s3)CC2)c1C,x,x,x,x,-6%
Nc1cccc(-c2ccc(CO)o2)c1,8%,x,0%,0%,17µM*
Cc1csc(NC(=O)CSc2nnc(NC(=O)COc3ccccc3)s2)n1,8%,26%,6%,12%,2.1µM*
O=C(Nc1ccccc1)N1CCC2(CC1)CCN(S(=O)(=O)c1ccccc1)CC2,x,-7%,x,x,x
O=C1CC(c2ccccc2)Cc2[nH]c(=O)c(-c3nc(-c4cccc(Cl)c4)cs3)cc21 (stereo not drawn),x,-11%,x,x,-1%
CCOC(=O)Cn1c(=O)oc2cc(S(=O)(=O)N3CCN(c4ccc(Cl)cc4)CC3)ccc21,x,4%,x,x,1%
CC(C)CCSc1nc2ccccc2[nH]1,u,14µM*,3.5µM*,3.5µM*,11µM*
CC(=O)c1ccc(NC(=O)c2nc3ccccc3nc2N2CCCCC2)cc1,x,x,x,x,-9%
O=C(Cn1c(=O)n(Cc2ccc(F)cc2)c(=O)c2sc3ccccc3c21)NCc1ccccc1,x,0%,x,x,2%
O=c1c2c(nc3n1CCCCC3)sc1c(O)c(Br)ccc12,2.3µM*,16µM*,4µM*,2.8µM*,2.7µM*
Cc1cccc(OCC(=O)OCc2cc(=O)n3nc(-c4cccs4)sc3n2)c1,x,x,x,x,-3%
COc1cc(/C=C(\C#N)c2nc3ccccc3n2C)cc(OC)c1OC,x,-11%,x,x,19µM*
CC(C)(C)c1ccc(/C=C2/SC(N3CCCC3)=NC2=O)cc1,3%,x,-3%,11%,12µM*
Cc1ccc2c(c1)c1c(c(=O)n(-c3ccccc3C)c(=O)n1Cc1ccccc1F)n2C,x,x,x,x,-1%
Cc1ccc(-c2ccc(OCC(=O)N3CCOCC3)cc2)cc1,u,-2%,16%,18%,19µM*
Cc1ccccc1C(=O)Nc1ccc(S(=O)(=O)N2CCC(c3nc4ccccc4s3)CC2)cc1,x,x,x,x,0%
CCCn1cnc2cc(NCc3ccc(Br)cc3)ccc21,u,x,u,3.5µM*,11µM*
Nc1cnc(Nc2ccc(Br)cc2)nc1N,u,x,22%,u,15µM*
Cc1cc(=O)[nH]c(SCc2ccccc2)n1,4%,x,4%,1%,-10%
COc1cc(C(=O)N/N=C/c2ccc(OC(=O)c3cccc(C)c3)cc2)ccc1O,4%,x,-2%,-5%,u
COc1ccc(Nc2nc(N)nc(CSc3nncn3C)n2)cc1,21µM*,19%,17%,u,15µM*
SMILES,ELG1 genotoxic,SMN2 splice enh,NPC1 prom act,Rab9 promoter act,FLuc counter
Clc1ccc(Cc2noc(-c3cccs3)n2)cc1,6.5µM*,0%,u,22%,13µM*
O=C(NC1CCCCC1)c1ccc(Cn2c(SCc3cccc(F)c3)nc3cccnc32)cc1,x,x,x,x,-14%
COc1ccc(S(=O)(=O)Nc2cccc(-c3ccc(N4CCCCCC4)nn3)c2)c(OC)c1,u,x,u,u,8.5µM*
CC(=O)c1cccc(NC(=O)c2ccc3c(c2)OCO3)c1,16%,x,u,u,27µM*
Cc1ccc(C(=O)Nc2cccc(-c3ccc(N4CCOCC4)nn3)c2)cc1C,u,x,u,2.8µM*,2.1µM*
O=C(O)c1cccc(NN=C2c3ccccc3-c3ccccc32)c1,15%,0%,1%,2%,27µM*
Cc1cc(C(=O)CSc2nnc(-c3cccnc3)n2-c2ccccc2)c(C)n1CC1CCCO1 (stereo not drawn),12%,-24%,21%,u,19µM*
CCCc1cc(=O)[nH]c(Nc2cc(Cl)ccc2OC)n1,x,-4%,x,x,-3%
CNC(=O)c1ccc(-c2nc(-c3ccccc3)cs2)cc1,u,16µM*,u,4µM*,9.5µM*
Cc1cc2nc3s/c(=C/c4ccc(-c5ccccc5C(=O)O)o4)c(=O)n3c2cc1C,5%,x,15%,11%,4.8µM*
NC(=O)c1c(NC(=O)c2nc(SCc3ccccc3F)ncc2Cl)sc2c1CCCC2,x,10%,x,x,-1%
Nc1nc(Nc2ccc(Cl)cc2)nc2ccccc12,u,x,0.63µM*,0.5µM*,0.43µM*
O=C(O)[C@H]1CCc2ccc3ccccc3c2[C@H]1c1cccc2ccccc12,x,-4%[9.22 µM],x,x,x
O=C1N(c2ccccc2)C[C@@H]2C[C@@H](c3cccs3)N3CCC[C@@]123,-7%,22µM*,-23%,-32%,-5%
COc1cc2c(cc1OC)C(c1ccc(-c3ccc(Cl)c(Cl)c3)o1)=NCC2,-16%,-62%,-1%,-8%,15µM*
Cc1cc(Nc2cc(F)ccc2C)nc(-n2nc(C)cc2C)n1,x,x,x,x,-10%
O=C(Nc1nc2c(F)cc(F)cc2s1)c1ccc2c(c1)OCCO2,x,x,0.79µM*,0.32µM*,0.6µM*
Brc1ccc(-c2nnc(Cc3ccccc3)o2)cc1,21µM*,x,3.5µM*,u,11µM*
Cc1nc(Nc2ccc(Cl)c(Cl)c2)sc1C(=O)Nc1ccccc1,-6%,-31%,0%,-2%,u
Cc1cccc(Nc2nnc(SCC(=O)Nc3ccc(C(=O)O)cc3)s2)c1,-4%,18%,21%,0%,1.7µM*
N#CCCn1c(=O)c(-c2cc(F)cc(F)c2)nc2cnc(Oc3cccc(Cl)c3)nc21,x,-38%,x,x,x
COc1ccc(-c2cn3c(n2)CCC3)cc1,u,13µM*,2.5µM*,1.6µM*,13µM*
CCOC(=O)c1cnc(Nc2nc3ccccc3o2)nc1CSC(=S)N(CC)CC,0%,-7%,8%,13%,-11%
Cc1[nH]nc(N=CC2=C(O)CC(C)(C)CC2=O)c1-c1ccc(Cl)cc1,-4%,-7%,0%,-2%,17µM*
O=C(Nc1nccs1)c1ccc(-c2ccccc2Cl)o1,4.1µM*,11µM*,2.5µM*,2.5µM*,2.4µM*
c1ccc(-c2nccnc2-c2ccccc2)cc1,0%,x,-2%,2%,5%
